Measurements from the supplement of paper PMC11732987, “Enantioselective OTUD7B fragment discovery through chemoproteomics screening and high-throughput optimisation” (Communications Chemistry, 2025).

Legend:
Assay in all cases: log2 ratio of Biotin-Ahx-Ub-VS probe labelling (fragment/DMSO); higher = less target engagement (more negative = stronger competition), active = hit call of the paper (q ≤ 0.05, log2 ratio ≤ -1)
Conditions in all cases: compound concentration: 200 uM; treatment time: 3 h
OTUD6B = target: T1, OTUD6B (UniProt Q8N6M0)
T1 sequence (whole entry): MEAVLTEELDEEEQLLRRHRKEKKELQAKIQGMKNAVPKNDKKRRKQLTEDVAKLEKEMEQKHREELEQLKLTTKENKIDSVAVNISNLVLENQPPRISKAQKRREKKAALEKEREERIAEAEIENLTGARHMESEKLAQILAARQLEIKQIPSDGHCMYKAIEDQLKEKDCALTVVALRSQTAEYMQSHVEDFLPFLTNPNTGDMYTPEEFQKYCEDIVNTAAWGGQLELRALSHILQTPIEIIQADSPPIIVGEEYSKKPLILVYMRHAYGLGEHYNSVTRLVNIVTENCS
In short: (§1)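 Labelling with Biotin-Ahx-Ub-VS (0.5 µM final, 1 h) followed a 3 h triplicate treatment of HEK293T lysate (495 µg per sample, Tris/CHAPS/IGEPAL buffer with protease inhibitors) with fragment at 200 µM or vehicle. Labelled DUBs were NeutrAvidin-enriched, digested with LysC and trypsin, and run by diaPASEF LC-MS/MS. The values, average log2 fragment/vehicle ratios by unpaired t-test, come from global-median-normalised Spectronaut label-free quantities. Proteins with ≥2 unique peptides were used.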

OTUD7B = target: T2, OTUD7B (UniProt Q6GQQ9)
T2 sequence (whole entry): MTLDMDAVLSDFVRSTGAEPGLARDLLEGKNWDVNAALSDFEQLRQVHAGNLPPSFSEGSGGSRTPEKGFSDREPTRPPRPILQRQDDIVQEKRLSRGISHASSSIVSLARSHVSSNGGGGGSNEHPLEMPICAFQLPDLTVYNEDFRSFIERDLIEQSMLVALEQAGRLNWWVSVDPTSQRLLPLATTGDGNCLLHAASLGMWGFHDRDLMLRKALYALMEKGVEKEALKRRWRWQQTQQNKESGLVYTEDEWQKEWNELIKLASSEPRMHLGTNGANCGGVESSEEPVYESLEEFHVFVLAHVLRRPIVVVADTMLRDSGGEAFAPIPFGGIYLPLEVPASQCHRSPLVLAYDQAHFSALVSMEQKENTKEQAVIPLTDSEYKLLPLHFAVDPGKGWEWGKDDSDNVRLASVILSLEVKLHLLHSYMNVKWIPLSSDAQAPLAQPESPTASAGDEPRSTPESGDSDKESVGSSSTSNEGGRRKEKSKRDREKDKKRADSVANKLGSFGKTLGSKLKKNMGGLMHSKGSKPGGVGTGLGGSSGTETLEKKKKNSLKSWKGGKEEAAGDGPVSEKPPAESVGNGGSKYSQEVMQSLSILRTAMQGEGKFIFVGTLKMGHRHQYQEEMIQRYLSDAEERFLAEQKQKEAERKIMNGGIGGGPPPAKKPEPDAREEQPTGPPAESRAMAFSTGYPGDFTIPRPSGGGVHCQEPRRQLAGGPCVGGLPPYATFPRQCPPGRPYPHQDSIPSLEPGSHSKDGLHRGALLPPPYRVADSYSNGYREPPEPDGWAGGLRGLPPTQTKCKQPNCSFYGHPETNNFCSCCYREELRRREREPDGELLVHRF
In short: as §1

PRPF8 = PRPF8 (UniProt Q6P2Q9)
In short: as §1

PSMD7 = target: T3, PSMD7 (UniProt P51665)
T3 sequence (whole entry): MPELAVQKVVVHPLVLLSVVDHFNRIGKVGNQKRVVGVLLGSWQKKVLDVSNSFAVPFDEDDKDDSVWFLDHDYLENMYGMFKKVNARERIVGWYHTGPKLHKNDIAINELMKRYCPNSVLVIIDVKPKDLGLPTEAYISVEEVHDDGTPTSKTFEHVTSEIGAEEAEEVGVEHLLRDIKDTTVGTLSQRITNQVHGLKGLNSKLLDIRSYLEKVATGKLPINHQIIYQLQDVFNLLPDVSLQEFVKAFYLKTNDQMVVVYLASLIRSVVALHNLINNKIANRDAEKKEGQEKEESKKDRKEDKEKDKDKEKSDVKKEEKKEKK
In short: as §1

UCHL1 = UCHL1 (UniProt P09936)
In short: as §1

UCHL3 = target: T4, UCHL3 (UniProt P15374)
T4 sequence (whole entry): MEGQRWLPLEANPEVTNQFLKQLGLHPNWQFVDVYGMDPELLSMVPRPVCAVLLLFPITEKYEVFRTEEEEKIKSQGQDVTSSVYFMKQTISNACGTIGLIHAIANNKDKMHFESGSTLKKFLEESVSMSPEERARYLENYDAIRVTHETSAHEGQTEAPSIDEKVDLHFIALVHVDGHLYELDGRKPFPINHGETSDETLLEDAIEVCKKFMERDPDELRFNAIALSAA
In short: as §1

UCHL5 = target: T5, UCHL5 (UniProt Q9Y5K5)
T5 sequence (whole entry): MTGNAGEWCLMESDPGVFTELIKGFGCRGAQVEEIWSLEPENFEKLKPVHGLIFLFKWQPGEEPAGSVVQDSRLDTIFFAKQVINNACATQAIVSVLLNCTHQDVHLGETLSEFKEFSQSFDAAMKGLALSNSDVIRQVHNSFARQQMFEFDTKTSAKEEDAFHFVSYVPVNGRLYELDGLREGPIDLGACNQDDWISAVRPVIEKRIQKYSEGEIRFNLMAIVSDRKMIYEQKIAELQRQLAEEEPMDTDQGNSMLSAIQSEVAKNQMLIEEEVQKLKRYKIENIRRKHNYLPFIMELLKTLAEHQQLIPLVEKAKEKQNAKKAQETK
In short: as §1

USP10 = USP10 (UniProt Q14694)
In short: as §1

USP15 = target: T6, USP15 (UniProt Q9Y4E8)
T6 sequence (whole entry): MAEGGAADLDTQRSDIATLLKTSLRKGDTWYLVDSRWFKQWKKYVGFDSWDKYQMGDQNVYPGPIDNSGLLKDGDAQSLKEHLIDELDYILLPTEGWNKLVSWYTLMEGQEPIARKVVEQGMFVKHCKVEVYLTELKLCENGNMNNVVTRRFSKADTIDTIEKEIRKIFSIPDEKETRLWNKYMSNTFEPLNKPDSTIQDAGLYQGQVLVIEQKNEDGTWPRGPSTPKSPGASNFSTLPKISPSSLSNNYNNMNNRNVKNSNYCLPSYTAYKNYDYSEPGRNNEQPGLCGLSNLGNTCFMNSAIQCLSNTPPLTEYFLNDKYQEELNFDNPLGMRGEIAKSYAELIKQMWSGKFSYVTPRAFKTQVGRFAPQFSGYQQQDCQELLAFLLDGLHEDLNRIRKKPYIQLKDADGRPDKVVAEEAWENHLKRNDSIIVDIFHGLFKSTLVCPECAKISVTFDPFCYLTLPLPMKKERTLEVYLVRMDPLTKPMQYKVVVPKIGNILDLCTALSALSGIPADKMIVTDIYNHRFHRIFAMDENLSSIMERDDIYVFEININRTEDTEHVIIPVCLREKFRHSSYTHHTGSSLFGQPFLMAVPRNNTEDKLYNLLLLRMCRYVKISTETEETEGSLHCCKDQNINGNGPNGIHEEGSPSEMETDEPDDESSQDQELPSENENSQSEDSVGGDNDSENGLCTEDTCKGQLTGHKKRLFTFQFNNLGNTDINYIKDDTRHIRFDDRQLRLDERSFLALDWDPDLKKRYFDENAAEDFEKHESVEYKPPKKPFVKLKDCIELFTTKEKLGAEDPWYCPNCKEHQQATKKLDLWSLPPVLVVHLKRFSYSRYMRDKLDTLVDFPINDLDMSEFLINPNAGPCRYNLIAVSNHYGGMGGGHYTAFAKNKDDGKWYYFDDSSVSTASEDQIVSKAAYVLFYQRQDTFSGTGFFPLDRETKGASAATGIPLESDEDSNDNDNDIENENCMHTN
In short: as §1

USP16 = USP16 (UniProt Q9Y5T5)
In short: as §1

Measured: log2 ratio of Biotin-Ahx-Ub-VS probe labelling

Chain of UCHL1 (P09936 whole entry, looked up): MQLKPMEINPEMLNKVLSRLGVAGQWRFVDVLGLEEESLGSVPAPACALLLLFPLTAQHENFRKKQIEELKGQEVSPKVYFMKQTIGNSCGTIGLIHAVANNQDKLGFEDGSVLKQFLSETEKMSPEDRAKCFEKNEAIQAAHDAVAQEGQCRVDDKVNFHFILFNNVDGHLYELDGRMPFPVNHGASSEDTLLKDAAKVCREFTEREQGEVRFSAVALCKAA
Chain of USP16 (Q9Y5T5 whole entry, looked up): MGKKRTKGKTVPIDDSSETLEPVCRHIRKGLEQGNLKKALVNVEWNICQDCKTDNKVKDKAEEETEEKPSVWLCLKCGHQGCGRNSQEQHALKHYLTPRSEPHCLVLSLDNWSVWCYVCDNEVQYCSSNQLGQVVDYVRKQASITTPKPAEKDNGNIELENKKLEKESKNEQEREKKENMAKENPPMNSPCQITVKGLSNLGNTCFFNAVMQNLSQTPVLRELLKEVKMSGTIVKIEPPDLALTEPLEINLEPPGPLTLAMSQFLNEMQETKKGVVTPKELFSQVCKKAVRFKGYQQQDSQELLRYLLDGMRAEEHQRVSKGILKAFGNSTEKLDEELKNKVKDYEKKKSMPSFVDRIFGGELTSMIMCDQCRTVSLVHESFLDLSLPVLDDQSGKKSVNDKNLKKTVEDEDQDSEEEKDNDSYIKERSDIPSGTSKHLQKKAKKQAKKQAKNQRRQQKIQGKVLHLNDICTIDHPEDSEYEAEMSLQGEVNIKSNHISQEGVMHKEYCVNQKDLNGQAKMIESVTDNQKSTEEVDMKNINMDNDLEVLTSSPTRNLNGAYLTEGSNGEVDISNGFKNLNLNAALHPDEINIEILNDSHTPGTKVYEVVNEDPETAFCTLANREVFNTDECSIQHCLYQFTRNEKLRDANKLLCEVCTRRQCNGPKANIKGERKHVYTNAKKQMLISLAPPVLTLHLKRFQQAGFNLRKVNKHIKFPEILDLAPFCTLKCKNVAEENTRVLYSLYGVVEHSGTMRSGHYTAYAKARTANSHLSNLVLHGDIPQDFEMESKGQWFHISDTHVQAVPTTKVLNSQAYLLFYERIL
Chain of USP10 (Q14694 whole entry): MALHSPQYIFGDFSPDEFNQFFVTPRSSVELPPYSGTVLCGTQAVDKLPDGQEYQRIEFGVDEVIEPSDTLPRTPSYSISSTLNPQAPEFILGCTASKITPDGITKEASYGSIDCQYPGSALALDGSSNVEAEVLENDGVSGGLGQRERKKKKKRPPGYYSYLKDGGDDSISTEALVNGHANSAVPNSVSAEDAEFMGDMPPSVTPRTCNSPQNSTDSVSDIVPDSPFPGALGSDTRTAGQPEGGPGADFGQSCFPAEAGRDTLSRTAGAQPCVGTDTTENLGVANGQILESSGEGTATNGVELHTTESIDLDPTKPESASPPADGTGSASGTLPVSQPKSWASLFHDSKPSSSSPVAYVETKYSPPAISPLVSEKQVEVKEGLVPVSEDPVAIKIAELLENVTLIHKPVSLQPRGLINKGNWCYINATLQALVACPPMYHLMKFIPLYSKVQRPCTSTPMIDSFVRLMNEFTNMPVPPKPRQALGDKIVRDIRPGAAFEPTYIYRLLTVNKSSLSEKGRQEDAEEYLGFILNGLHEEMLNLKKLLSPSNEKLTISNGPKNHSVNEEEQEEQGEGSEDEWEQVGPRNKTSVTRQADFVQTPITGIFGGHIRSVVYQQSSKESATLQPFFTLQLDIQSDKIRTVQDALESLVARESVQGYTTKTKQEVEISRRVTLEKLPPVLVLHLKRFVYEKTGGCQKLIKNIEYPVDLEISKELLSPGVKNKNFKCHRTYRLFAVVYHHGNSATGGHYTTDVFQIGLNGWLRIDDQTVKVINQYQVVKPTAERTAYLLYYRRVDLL

O=C(CCl)NC1CCN(C(=O)C2CCCCC2)CC1
inactive: OTUD6B 0.191 | OTUD7B -0.643 | PRPF8 0.0534 | PSMD7 -0.106 | UCHL1 -0.513 | UCHL3 0.338 | UCHL5 0.125 | USP10 -0.0591 | USP15 -0.0587 | USP16 -0.0778
